Test results as given in PubChem BioAssay AID1159580 (chemical genetic matrix, 2015).
Hit rate of the full screen: of about 5,500 compounds, about 2,000 (36%) were called active. Inconclusive results (about 18%) are left out. Cut-off read from the data, not from the text of the source: active = normalized growth mostly below about 0.91 (no sharp cut-off); inconclusive = no clear call, values can overlap the other calls; inactive = mostly above about 0.92. This is one part of the list.

Assay: chemical genetic growth profiling, strain panel (AID 1159580);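 note: tested at 20 µM; growth read once vehicle control cultures reached saturation at 30 °C; 1 = growth at the plate median or of vehicle wells; lower values mean less growth of the strain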
Settings: growth OD
[1] = S. cerevisiae deletion strains, locus YCL061C, strain MRC1, stronger effect = lower value
[2] = S. cerevisiae deletion strains, locus YHR030C, strain SLT2, stronger effect = lower value
[3] = S. cerevisiae deletion strains, locus YJL187C, strain SWE1, stronger effect = lower value
[4] = S. cerevisiae deletion strains, locus YAL013W, strain DEP1, stronger effect = lower value
[5] = S. cerevisiae deletion strains, locus YDR150W, strain NUM1, stronger effect = lower value
[6] = S. cerevisiae deletion strains, locus YGR078C, strain PAC10, stronger effect = lower value
[7] = S. cerevisiae deletion strains, locus YJR075W, strain HOC1, stronger effect = lower value
[8] = S. cerevisiae deletion strains, locus YMR263W, strain SAP30, stronger effect = lower value
[9] = S. cerevisiae deletion strains, locus YMR307W, strain GAS1, stronger effect = lower value
[10] = S. cerevisiae deletion strains, locus YNL322C, strain KRE1, stronger effect = lower value
[11] = S. cerevisiae deletion strains, locus YPL055C, strain LGE1, stronger effect = lower value
[12] = S. cerevisiae deletion strains, locus YPL241C, strain CIN2, stronger effect = lower value
[13] = S. cerevisiae deletion strains, locus YAL040C, strain CLN3, stronger effect = lower value
[14] = S. cerevisiae deletion strains, locus YCL061C, strain MRC1 (second series), stronger effect = lower value
[15] = S. cerevisiae deletion strains, locus YDR363W, strain ESC2, stronger effect = lower value
[16] = S. cerevisiae deletion strains, locus YER002W, strain NOP16, stronger effect = lower value
[17] = S. cerevisiae deletion strains, locus YNL175C, strain NOP13, stronger effect = lower value
[18] = S. cerevisiae deletion strains, locus YNL197C, strain WHI3, stronger effect = lower value
[19] = S. cerevisiae deletion strains, locus YNL224C, strain SQS1, stronger effect = lower value
[20] = S. cerevisiae deletion strains, locus YOR083W, strain WHI5 (second series), stronger effect = lower value

Measured: normalized growth

COc1cc(C(=O)NCCCCCC(=O)O)cc(OC)c1OC
inactive: S. cerevisiae deletion strains, locus YAL021C, strain ccr4, stronger effect = lower value 0.976 | S. cerevisiae deletion strains, locus YAL026C, strain drs2, stronger effect = lower value 0.981 | S. cerevisiae deletion strains, locus YAL030W, strain snc1, stronger effect = lower value 0.959 | S. cerevisiae deletion strains, locus YBL061C, strain skt5, stronger effect = lower value 0.973 | S. cerevisiae deletion strains, locus YBR009C, strain hhf1, stronger effect = lower value 0.977 | S. cerevisiae deletion strains, locus YBR023C, strain chs3, stronger effect = lower value 0.986 | S. cerevisiae deletion strains, locus YBR171W, strain sec66, stronger effect = lower value 0.97 | S. cerevisiae deletion strains, locus YBR231C, strain swc5, stronger effect = lower value 0.978 | S. cerevisiae deletion strains, locus YBR279W, strain paf1, stronger effect = lower value 0.979 | S. cerevisiae deletion strains, locus YCL011C, strain gbp2, stronger effect = lower value 0.977 | S. cerevisiae deletion strains, locus YCL016C, strain dcc1, stronger effect = lower value 0.982 | [1] 0.995 | S. cerevisiae deletion strains, locus YCL069W, strain vba3, stronger effect = lower value 0.984 | S. cerevisiae deletion strains, locus YCR088W, strain abp1, stronger effect = lower value 0.986 | S. cerevisiae deletion strains, locus YDL005C, strain med2, stronger effect = lower value 0.973 | S. cerevisiae deletion strains, locus YDL040C, strain nat1, stronger effect = lower value 0.981 | S. cerevisiae deletion strains, locus YDR001C, strain nth1, stronger effect = lower value 0.969 | S. cerevisiae deletion strains, locus YDR069C, strain doa4, stronger effect = lower value 0.973 | S. cerevisiae deletion strains, locus YDR137W, strain rgp1, stronger effect = lower value 0.975 | S. cerevisiae deletion strains, locus YDR159W, strain sac3, stronger effect = lower value 0.966 | S. cerevisiae deletion strains, locus YDR195W, strain ref2 0.966 | S. cerevisiae deletion strains, locus YDR297W, strain sur2, stronger effect = lower value 0.962 | S. cerevisiae deletion strains, locus YDR334W, strain swr1, stronger effect = lower value 0.935 | S. cerevisiae deletion strains, locus YDR335W, strain msn5, stronger effect = lower value 0.975 | S. cerevisiae deletion strains, locus YDR392W, strain spt3, stronger effect = lower value 0.983 | S. cerevisiae deletion strains, locus YEL003W, strain gim4, stronger effect = lower value 0.98 | S. cerevisiae deletion strains, locus YEL037C, strain rad23, stronger effect = lower value 0.985 | S. cerevisiae deletion strains, locus YEL061C, strain CIN8 (second series), stronger effect = lower value 0.974 | S. cerevisiae deletion strains, locus YER015W, strain faa2, stronger effect = lower value 0.972 | S. cerevisiae deletion strains, locus YER016W, strain bim1, stronger effect = lower value 0.981 | S. cerevisiae deletion strains, locus YER111C, strain swi4, stronger effect = lower value 0.979 | S. cerevisiae deletion strains, locus YER155C, strain BEM2 (second series), stronger effect = lower value 0.969 | S. cerevisiae deletion strains, locus YFR010W, strain ubp6, stronger effect = lower value 0.966 | S. cerevisiae deletion strains, locus YGL167C, strain pmr1, stronger effect = lower value 0.986 | S. cerevisiae deletion strains, locus YGL173C, strain kem1, stronger effect = lower value 0.959 | S. cerevisiae deletion strains, locus YGL227W, strain vid30, stronger effect = lower value 0.976 | S. cerevisiae deletion strains, locus YGL240W, strain doc1, stronger effect = lower value 0.972 | S. cerevisiae deletion strains, locus YGL253W, strain hxk2, stronger effect = lower value 0.986 | S. cerevisiae deletion strains, locus YHR013C, strain ard1, stronger effect = lower value 0.973 | S. cerevisiae deletion strains, locus YHR027C, strain rpn1, stronger effect = lower value 0.964 | [2] 0.972 | S. cerevisiae deletion strains, locus YHR079C, strain IRE1, stronger effect = lower value 0.974 | S. cerevisiae deletion strains, locus YHR142W, strain chs7, stronger effect = lower value 0.981 | S. cerevisiae deletion strains, locus YJL092W, strain hpr5, stronger effect = lower value 0.994 | S. cerevisiae deletion strains, locus YJL095W, strain BCK1 (second series), stronger effect = lower value 0.977 | S. cerevisiae deletion strains, locus YJL095W, strain BCK1, stronger effect = lower value 1.02 | S. cerevisiae deletion strains, locus YJL115W, strain asf1, stronger effect = lower value 0.975 | S. cerevisiae deletion strains, locus YJL129C, strain trk1, stronger effect = lower value 0.999 | S. cerevisiae deletion strains, locus YJL154C, strain vps35, stronger effect = lower value 0.97 | S. cerevisiae deletion strains, locus YJL164C, strain tpk1, stronger effect = lower value 0.998 | S. cerevisiae deletion strains, locus YJL166W, strain qcr8, stronger effect = lower value 0.974 | [3] 0.983 | S. cerevisiae deletion strains, locus YJR066W, strain TOR1, stronger effect = lower value 0.923 | S. cerevisiae deletion strains, locus YKL160W, strain elf1, stronger effect = lower value 0.992 | S. cerevisiae deletion strains, locus YKR026C, strain gcn3, stronger effect = lower value 0.993 | S. cerevisiae deletion strains, locus YKR091W, strain srl3, stronger effect = lower value 0.984 | S. cerevisiae deletion strains, locus YLL001W, strain dnm1, stronger effect = lower value 0.998 | S. cerevisiae deletion strains, locus YLL026W, stronger effect = lower value 0.964 | S. cerevisiae deletion strains, locus YLL041C, strain sdh2, stronger effect = lower value 0.981 | S. cerevisiae deletion strains, locus YLR027C, strain aat2, stronger effect = lower value 0.977 | S. cerevisiae deletion strains, locus YLR113W, strain HOG1, stronger effect = lower value 1.01 | S. cerevisiae deletion strains, locus YLR221C, strain rsa3, stronger effect = lower value 0.991 | S. cerevisiae deletion strains, locus YLR258W, strain gsy2, stronger effect = lower value 0.987 | S. cerevisiae deletion strains, locus YLR262C, strain YPT6 (second series), stronger effect = lower value 0.962 | S. cerevisiae deletion strains, locus YLR320W, strain mms22, stronger effect = lower value 0.985 | S. cerevisiae deletion strains, locus YLR342W, strain FKS1, stronger effect = lower value 0.985 | S. cerevisiae deletion strains, locus YLR357W, strain rsc2, stronger effect = lower value 1.01 | S. cerevisiae deletion strains, locus YLR370C, strain arc18, stronger effect = lower value 0.973 | S. cerevisiae deletion strains, locus YLR384C, strain iki3, stronger effect = lower value 0.975 | S. cerevisiae deletion strains, locus YML120C, strain ndi1, stronger effect = lower value 0.987 | S. cerevisiae deletion strains, locus YMR058W, strain fet3, stronger effect = lower value 0.974 | S. cerevisiae deletion strains, locus YMR125W, strain sto1, stronger effect = lower value 0.979 | S. cerevisiae deletion strains, locus YMR129W, stronger effect = lower value 0.995 | S. cerevisiae deletion strains, locus YMR205C, strain PFK2, stronger effect = lower value 0.968 | S. cerevisiae deletion strains, locus YMR231W, strain pep5, stronger effect = lower value 0.991 | S. cerevisiae deletion strains, locus YNL071W, strain lat1, stronger effect = lower value 0.985 | S. cerevisiae deletion strains, locus YNL183C, strain NPR1, stronger effect = lower value 0.935 | S. cerevisiae deletion strains, locus YNL209W, strain ssb2, stronger effect = lower value 0.977 | S. cerevisiae deletion strains, locus YNL248C, strain rpa49, stronger effect = lower value 0.986 | S. cerevisiae deletion strains, locus YNL322C, strain KRE1 (second series), stronger effect = lower value 0.966 | S. cerevisiae deletion strains, locus YNR049C, strain mso1, stronger effect = lower value 0.976 | S. cerevisiae deletion strains, locus YOR001W, strain rrp6, stronger effect = lower value 0.977 | S. cerevisiae deletion strains, locus YOR070C, strain gyp1, stronger effect = lower value 0.978 | S. cerevisiae deletion strains, locus YOR080W, strain dia2, stronger effect = lower value 0.974 | S. cerevisiae deletion strains, locus YOR083W, strain WHI5, stronger effect = lower value 0.98 | S. cerevisiae deletion strains, locus YOR106W, strain vam3, stronger effect = lower value 0.979 | S. cerevisiae deletion strains, locus YOR231W, strain MKK1, stronger effect = lower value 0.99 | S. cerevisiae deletion strains, locus YOR265W, strain rbl2, stronger effect = lower value 0.973 | S. cerevisiae deletion strains, locus YOR270C, strain vph1, stronger effect = lower value 0.996 | S. cerevisiae deletion strains, locus YOR290C, strain snf2, stronger effect = lower value 0.976 | S. cerevisiae deletion strains, locus YPL051W, strain arl3, stronger effect = lower value 0.988 | S. cerevisiae deletion strains, locus YPL078C, strain atp4, stronger effect = lower value 0.98 | S. cerevisiae deletion strains, locus YPL106C, strain sse1, stronger effect = lower value 0.916 | S. cerevisiae deletion strains, locus YPL240C, strain hsp82, stronger effect = lower value 0.982 | S. cerevisiae deletion strains, locus YPL256C, strain CLN2, stronger effect = lower value 0.93

CC(OCc1ccccc1)C(NC(=O)OC(C)(C)C)C(N)=O (stereo not drawn)
inactive: [4] 0.998 | S. cerevisiae deletion strains, locus YBR229C, strain ROT2, stronger effect = lower value 0.994 | [1] 0.993 | S. cerevisiae deletion strains, locus YDL101C, strain DUN1, stronger effect = lower value 0.993 | S. cerevisiae deletion strains, locus YDL134C, strain PPH21, stronger effect = lower value 0.994 | [5] 0.985 | S. cerevisiae deletion strains, locus YEL061C, strain CIN8, stronger effect = lower value 0.988 | [6] 0.997 | [2] 0.903 | S. cerevisiae deletion strains, locus YHR087W, strain rtc3, stronger effect = lower value 0.988 | [3] 1 | S. cerevisiae deletion strains, locus YJR043C, strain POL32, stronger effect = lower value 0.974 | [7] 1.02 | S. cerevisiae deletion strains, locus YLR039C, strain RIC1, stronger effect = lower value 0.977 | S. cerevisiae deletion strains, locus YLR058C, strain SHM2 (second series), stronger effect = lower value 1 | S. cerevisiae deletion strains, locus YLR085C, strain ARP6, stronger effect = lower value 1.02 | S. cerevisiae deletion strains, locus YLR262C, strain YPT6, stronger effect = lower value 0.864 | S. cerevisiae deletion strains, locus YML094W, strain GIM5, stronger effect = lower value 1.04 | S. cerevisiae deletion strains, locus YMR219W, strain ESC1, stronger effect = lower value 0.991 | [8] 0.976 | [9] 1.07 | S. cerevisiae deletion strains, locus YNL153C, strain GIM3, stronger effect = lower value 0.998 | S. cerevisiae deletion strains, locus YNL298W, strain CLA4 (second series), stronger effect = lower value 0.974 | [10] 0.985 | S. cerevisiae deletion strains, locus YNR030W, strain Alg12, stronger effect = lower value 0.961 | [11] 1.02 | [12] 1 | S. cerevisiae deletion strains, locus YPR135W, strain CTF4, stronger effect = lower value 0.9 | S. cerevisiae strains, strain wild type, stronger effect = lower value 0.971

COc1cc(-c2ccc(=O)[nH]n2)ccc1OC(F)F
inactive: [13] 0.975 | [14] 1.01 | [15] 0.997 | [16] 1 | [6] 1.01 | [7] 1 | [9] 0.995 | S. cerevisiae deletion strains, locus YNL128W, strain TEP1, stronger effect = lower value 1.01 | [17] 1.03 | [18] 0.994 | [19] 1.01 | [10] 0.997 | [20] 1.02 | [11] 1.02 | [12] 1

Cn1ccnc1
inactive: [4] 1.01 | [13] 1.01 | [14] 1 | [5] 1 | [15] 1.01 | [16] 1 | [6] 1.01 | [8] 1.01 | [9] 1 | [17] 1 | [18] 1 | [19] 1.01 | [20] 1.02 | [11] 1
